The values below come from PubChem BioAssay (NCI).

What all share (assay): NCI-60 one-dose screen, 48 h (100 = growth as untreated, 0 = no growth, -100 = all killed)
Assay [1] concerns NCI-H23 lung. The following applies: 10 µM unless noted.
In assay [2] the test system is NCI-H322M lung. The following applies: 10 µM unless noted.
Assay [3] has as its system HOP-62 NSCLC. Particulars: 10 µM unless noted.
Assay [4] has as its system NCI-H460 lung. Particulars: 10 µM unless noted.
The subject of assay [5] is HOP-92 NSCLC. The following applies: 10 µM unless noted.
Assay [6] has as its system NCI-H522 lung. The following applies: 10 µM.
In assay [7] the test system is A549/ATCC NSCLC. The following applies: 10 µM unless noted.
Assay [8] relates to 786-0 renal. Particulars: 10 µM unless noted.
Assay [9] concerns COLO 205 colon. The following applies: 10 µM unless noted.

About 83,000 compounds went through this panel and 20% of them were active in at least one assay; those are over-represented in the sample as a whole.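 Assay: single dose, 48 h. Readout: percent growth (0 = no net growth; negative = cell death). Active: <10.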 Values without a mark were called inactive. Activity calls are given as the source filed them.

Consider `O=c1c2cc(F)ccc2oc2c(NCCNCCO)nc3ccccc3c12`, for which the growth is 53% in assay [1]; 36.1% in assay [2]; 35.5% in assay [3]; 13.1% in [4]; 38.4% in assay [5]; 39.8% in [6]. Further, the results for the growth in assay [7] and in [8] were 45.1% and 42%, respectively.

On to `Cc1cccc2c(=O)c3c(sc12)c(NCCNCCO)nc1ccccc13`, for which the growth is 55.3% in assay [1]; 37.7% in assay [2]; 22.6% in assay [3]; 9.95% (active) in assay [4]; 33.1% in [5]; 29.1% in assay [6]. Besides, the growth in [7] was 37.7%; in assay [8], 52.9%.

Consider `CCOC(=O)c1cnn(CC(O)c2ccc(F)cc2)c1NC(=O)Nc1ccccc1F` (stereo not given), for which the growth in [1] is 98.4%; in assay [2], 103%; in [3], 101%; in assay [4], 105%; in assay [5], 102%; in [6], 92.2%. In addition, the growth in [7] was 103%; in assay [8] it was 90.3%.

Turning to `COc1ccc(OC)c(/C=C2\Oc3cc(O)ccc3C2=O)c1`, the growth in assay [1] was 96.1%; in assay [2] it was 92.6%; in assay [3] it was 101%; in [4] it was 91.6%; in assay [5] it was 98.2%; in assay [6], 77.6%. Further, the growth in assay [7] was 98.8%; in [8], 89.5%.

As for `CC(=O)OC[C@H](O)[C@@]1(O)CC[C@H]2[C@@H]3CCC4=CC(=O)CC[C@]4(C)[C@H]3[C@@H](O)C[C@@]21C`, the growth in [1] is 103%; in assay [2] it was 112%; in assay [3] it was 115%; in assay [4] it was 97.3%; in assay [5], 81.7%; in [6] it was 99.6%. In addition, the growth in assay [7] was 83.1%; in assay [8] it was 104%.

For `O=C1c2ccccc2-c2cn(Cc3ccccc3)c3cccc(c23)C1c1cccnc1` (stereo not given), the growth in [1] is 45.5%; in assay [2] it was 54%; in assay [3], 36%; in [4], 23.2%; in [5], 76.8%; in assay [6] it was -12.4% (active). Also, the growth is 42.2% in assay [7] and 52.2% in assay [8].

Turning to `COC(=O)c1c2c(c(C)[n+]([O-])c1C)C(=O)C=C(NCc1ccc(F)c(Cl)c1)C2=O`, the growth was -65.9% (active) in assay [1]; -38.9% (active) in assay [2]; -51.9% (active) in assay [3]; -38.7% (active) in [4]; -42.6% (active) in [5]; -39.4% (active) in [6]. The figures for the growth in [7] and in assay [8] were -47.4% (active) and 3.92% (active), respectively.

Take `CCCCCn1c(=N)n(CC(O)COc2cccc(C)c2)c2ccccc21` (stereo not given): the growth was 7.8% (active) in assay [1]; 14% in assay [2]; 17.9% in assay [3]; 0.388% (active) in [4]; -10.9% (active) in [5]; 7.6% (active) in assay [7]. Further, the growth in assay [8] is 32.6%; in assay [9], 87.2%.

Turning to `CN1CCN(c2ccc3nc(-c4ccc5nc(-c6ccc(C(F)(F)F)cc6)[nH]c5c4)[nH]c3c2)CC1`, the growth in [1] was 68.2%; in [2], 80.1%; in [3] it was 51.3%; in assay [4] it was 30.9%; in assay [5] it was 59.3%; in [6], 64.1%. The figures for the growth in assay [7] and in assay [8] were 89.8% and 69.6%, respectively.

Take `CC(=O)Nc1ccc(Sc2ccc([N+](=O)[O-])o2)cc1`: the growth in [1] is 39.9%; in assay [2], 98.3%; in [3], 68.4%; in [4] it was 46.9%; in [5] it was 40.2%; in assay [7], 65.1%. Moreover, the growth in assay [8] is 50.7%; in assay [9], -67.3% (active).

For the compound `Fc1c[c-]c(-c2ccccn2)c(F)c1.Fc1c[c-]c(-c2ccccn2)c(F)c1.[Cl][Pt+].[Cl][Pt+].c1ccc([PH+](C[PH+](c2ccccc2)c2ccccc2)c2ccccc2)cc1`, the growth in assay [1] is -6.3% (active); in assay [2] it was 66.6%; in assay [3], 20.9%; in [4], 8.7% (active); in assay [5], 2.42% (active); in [7] it was 20.6%. Also, the growth in assay [8] is 31.8%; in assay [9], -65.2% (active).

Regarding `COc1cc2cc(Oc3ccc(NC(=O)Nc4ccc(Cl)c(C(F)(F)F)c4)cc3)c(C)nc2cc1OCCN1CCCCC1`, the growth in assay [1] was -80.4% (active); in [2], 8.09% (active); in assay [3] it was 85.6%; in assay [4], -82% (active); in [5] it was 37.4%; in assay [7] it was -54.4% (active). Also, the growth is -89.3% (active) in assay [8] and -81.4% (active) in assay [9].

As to `Cc1ccc2nc(NC(=O)CSC(=S)N3CCN(C)CC3)sc2c1`, the growth is 92.4% in assay [1]; 106% in [2]; 106% in assay [3]; 106% in assay [4]; 94.5% in [5]; 95.3% in assay [7]. Moreover, the growth is 108% in assay [8] and 105% in assay [9].

As to `COc1c(O)c2c3c(c1OC)-c1ccccc1CC3N(S(=O)(=O)c1ccc(C)cc1)CC2` (stereo not given), the growth is 41.2% in assay [1]; 53% in assay [2]; 41.6% in assay [3]; 23.3% in [4]; 59.8% in [5]; 19.9% in [6]. Besides, the growth in [7] was 44.1%; in assay [8] it was 75.8%.

Consider `O=C1CC(c2ccsc2)c2snc(-c3ccc(Cl)cc3)c2N1` (stereo not given), for which the growth in assay [1] is 35.9%; in [2], 55.7%; in assay [3], 37.2%; in assay [4], 10.6%; in assay [5], 51.1%; in [7] it was 35.1%. Moreover, the results for the growth in assay [8] and in [9] were 39.6% and -42.8% (active), respectively.
